Here are results for 40 compounds from PubChem BioAssay (Tox21).

The structures appear in SMILES notation. Records with an inconclusive call do not appear. Values without a mark were called inactive. Calls come from the whole dose curve; as a rule, active = well fitted curve in the direction sought with a large enough effect in the signal ratio in the repeat runs (not every such curve was filed as active); inconclusive = weak or mixed curves, or a change in a side signal; inactive = no such curve, though single readings can be large or run the other way; the % refers to the signal ratio.
% is set by controls: 0 for no effect and ±100 for the full control effect.

This assay can be described thus: qHTS assay to identify small molecule agonists of the NFkB signaling pathway (AID 1159509). As to conditions: NFkB-bla ME-180 cells, beta-lactamase FRET ratio, 5 h; series mostly up to 61 µM; activation: at the top concentration. An excerpt: National Center for Advancing Translational Sciences [NCATS]
NIH Chemical Genomics Center [NCGC]
U.S. Environmental Protection Agency [EPA]
National Institutes of Environmental Health Sciences [NIEHS]
National Toxicology Program [NTP]
U.S. Food and Drug Administration [FDA]
Transcription factors and their stimulated target gene expression play pivotal roles across many cellular processes including responses to environmental stimuli. Proper regulation of associated pathways is critical to maintain cell health and function. Constitutive activation of transcription factor pathways has been implicated in tumors as it may block cellular functions such as apoptosis and lead to invasion and metastasis. One important transcription factor that stimulates gene expression in response to cytokines, UV radiation, and other stimuli is nuclear factor-kappa B (NFkB). To measure activation of the NFkB pathway, the CellSensor NFkB-bla ME-180 cell line (Life Technologies, Carlsbad, CA) that stably expresses beta-lactamase reporter gene under the regulation of a NF-kB response element was used. This assay allows measurement of the NFkB pathway activity induced by compounds in a ME-180 cell line. This system quantitates NF-kB activity using a FRET-based assay system where beta-lactamase expression disrupts FRET, allowing for fluorescent measurement of activity. This cell line has been used to screen the Tox21 10K compound library and to identify compounds that induce the NFkB pathway activity.
Tox21 Assay Protocol Summary:
NFkB-bla ME-180 cells were dispensed at 2,000 cells/6 uL of assay medium per well into black wall/clear-bottom 1536-well plates using a Multidrop Combi (ThermoFisher Scientific, Waltham, MA) dispenser. After the assay plates were incubated at 37 C and 5% CO2 for an overnight, 23 nL of compounds dissolved in DMSO, positive controls or DMSO only was transferred to the assay plate by a Pintool station (Kalypsys, San Diego, CA). The assay plates were incubated at 37 C and 5% CO2 for 5 hr. One uL of LiveBLAzer B/G FRET substrate (Life Technologies) was added using a Flying Reagent Dispenser (Aurora Discovery, San Diego, CA) and the plates were incubated at room temperature for 1.5 hr. Fluorescence intensity (405 nm excitation, 460 nm and 530 nm emissions) was measured using an Envision plate reader (PerkinElmer, Shelton, CT).
With `CCOP(=S)(OCC)SCSCC`, the “activation” value is -0.443%. `CN1C[C@H](CNC(=O)OCc2ccccc2)C[C@@H]2c3cccc4c3c(cn4C)C[C@H]21`: the “activation” value is 1.63%. For the compound `Nc1ccc(N=Nc2ccc(-c3ccc(N=Nc4c(S(=O)(=O)O)cc5cc(S(=O)(=O)O)c(N=Nc6ccccc6)c(O)c5c4N)cc3)cc2)c(N)c1`, the “activation” value was 0.16%. For `OCCCBr` the value was -1.66%; for `CCC(C)(NC(=O)c1cc(Cl)c(C)c(Cl)c1)C(=O)CCl` (stereo not given), -0.312% [at 78.8 µM].

As to `CC(C)(CCl)C(=O)Cl`, the “activation” value is -0.491%.

Take `CCOC(=O)CBr`: the “activation” value is 0.0951% [at 78.8 µM]. In the case of `CCOP(=O)(OCC)O/C(=C/Cl)c1ccc(Cl)cc1Cl` it was -0.907%; in that of `Cc1ccc(N)cc1C`, 0.56% [at 78.8 µM]; in that of `O=C(O)C1(c2ccc3c(c2)OC[C@H](Cc2ccc(-c4ccccc4)cc2)[C@H]3O)CCCC1`, 0.229%. Take `CC(Cl)Cl`: the “activation” value is -0.975%. As for `[CH3][Sn]([CH3])([Cl])[Cl]`, the “activation” value was -0.577%. Take `O=Cc1ccc(Cl)cc1Cl`: the “activation” value was -0.287% [at 78.8 µM]. For the compound `CCCCCCC#N`, the “activation” value was -0.344%. For `CO[C@@H]1[C@H](OC(=O)NC(=O)CCl)CC[C@]2(CO2)[C@H]1[C@@]1(C)O[C@@H]1CC=C(C)C` the value was 2.76% [at 28.5 µM]; for `O=C(C(Cl)(Cl)Cl)C(Cl)(Cl)Cl`, -0.335% [at 78.8 µM]; for `Clc1cc(Cl)c(Cl)c(Cl)c1`, 0.0656%.

With `O=C(Nc1ccccc1)Nc1cnns1`, the “activation” value was -0.133%. For `CC(C)N(CCC(C(N)=O)(c1ccccc1)c1ccccn1)C(C)C` (stereo not given) the value was -0.523%; for `O=C(CBr)c1ccccc1`, 0.0919% [at 78.8 µM]. On to `NCC(CC(=O)O)c1ccc(Cl)cc1` (stereo not given), for which the activation was 0.398% [at 0.628 µM].

With `IC(I)=C(I)I`, the “activation” value was 0.332%. Consider `CCc1ccc(C(=O)NN(C(=O)c2cc(C)cc(C)c2)C(C)(C)C)cc1`, for which the “activation” value is 0.0221%. In the case of `COc1ccc(-c2ccccc2)cc1NNC(=O)OC(C)C`, the “activation” value was 0.0645% [at 78.8 µM].

As to `COCCOCCO`, the “activation” value was 1.7%. In the case of `CCCCOC(=O)c1ccccc1C(=O)OCc1ccccc1` it was -0.0131%. As for `II`, the “activation” value was 1.48%.

`CC(Cl)C(C)Cl` (stereo not given): the “activation” value was 1.28%. For `O=C(CBr)OCc1ccccc1` the value was -0.85%; for `CCCCc1c(C)nc(NCC)nc1OS(=O)(=O)N(C)C`, -1.12%.

With `ClCc1ccccc1`, the “activation” value was -0.0791%.

Take `CN(C)c1ccc(N(C)C)cc1`: the “activation” value is 2.73%. With `ClP(Cl)(Cl)(Cl)Cl`, the “activation” value was -0.98% [at 78.8 µM]. On to `O=S1OC[C@@H]2[C@H](CO1)[C@]1(Cl)C(Cl)=C(Cl)[C@@]2(Cl)C1(Cl)Cl` (stereo not given in full), for which the “activation” value was 2.62%. Regarding `COC(C)(C)CCC[C@H](C)C/C=C/C(C)=C/C(=O)OC(C)C`, the “activation” value is 0.222%. For `CC(O)(CS(=O)(=O)c1ccc(F)cc1)C(=O)Nc1ccc(C#N)c(C(F)(F)F)c1` (stereo not given) the value was -0.599%. In the case of `O=[Se]=O` it was -0.0561%. For `Oc1ccc(Cl)c(Cl)c1Cl` the value was 0.659% [at 78.8 µM]; for `CO/N=C(/C(=O)OC)c1ccccc1COc1ccccc1C`, 0.646%; for `O=C(CBr)Nc1ccc(Cl)cc1C(=O)c1ccccc1F`, -0.291%.
